These results are taken from PubChem BioAssay (EPA / NIEHS).

One may read the AC50 as the concentration giving half of the maximal activity seen.

Values joined by “and” are separate entries in the source; they are usually repeats but may differ in a detail not shown here. Identical values can stand only once. Where a structure was tested more than once in an assay, its records may differ in their call. Active and inactive are the calls of the source. How the source made its calls: active means hit-call score of the fitted dose curve at least 0.9, where 1 is the maximum; inactive means score below 0.9.

Read-out in one assay: Interleukin-8 (IL8), CXCL8 (gene 3576)
Description: BSK_3C_IL8: BioMAP Diversity Plus: 3C Assay for Interleukin-8 (IL8) Biomarker Activity (AID 2283020). As to conditions: primary human endothelial cells (HUVEC); actives raise or lower the signal. An outline of the steps:
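HUVEC, 3C stimulation; 24 h compound exposure; IL-8 read by ELISA; gain or loss of signal fitted relative to DMSO control.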
For `COc1ccc(CCN2CCC(Nc3nc4ccccc4n3Cc3ccc(F)cc3)CC2)cc1`, the AC50 was 2.66 µM (active).

Take `CCC(C)c1cc([N+](=O)[O-])cc([N+](=O)[O-])c1OC(=O)OC(C)C` (configuration not stated): the AC50 was 34.1 µM (active).

Regarding `c1ccc2cc(Nc3ccc(Nc4ccc5ccccc5c4)cc3)ccc2c1`, the result was inactive.

`CC(C)(C)CC(C)(C)c1ccc(OCCOCC[N+](C)(C)Cc2ccccc2)cc1`: the half-maximal activity concentration (AC50) was 5 µM (active).

Turning to `CC(C)(N=C=O)c1cccc(C(C)(C)N=C=O)c1`, the result was inactive.

With `C1=CC2C3C=CC(C3)C2C1` (configuration not stated), the outcome was inactive.

Consider `CC1(C)CCC[C@]2(C)[C@H]3CCO[C@]3(C)CC[C@@H]12`, for which the half-maximal activity concentration (AC50) is 31.5 µM (active) and 35.4 µM (active).

Consider `CS(=O)(=O)c1ccc(C2=C(c3ccccc3)C(=O)OC2)cc1`, for which the result was inactive.

Read-out in a further assay: Monokine induced gamma interferon (MIG), CXCL9 (gene 4283)
Description: BSK_3C_MIG: BioMAP Diversity Plus: 3C Assay for Monokine induced gamma interferon (MIG) Biomarker Activity (AID 2283021).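 On AC50: MIG protein level measured by immunoassay in the treated endothelial cultures.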 The note with it: primary human endothelial cells (HUVEC); actives raise or lower the signal. A digest of the protocol:
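HUVEC, 3C system; 24 h chemical exposure; MIG by ELISA; bidirectional fit vs DMSO baseline.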
For `COc1ccc(CCN2CCC(Nc3nc4ccccc4n3Cc3ccc(F)cc3)CC2)cc1`, the result was inactive.

Consider `CCC(C)c1cc([N+](=O)[O-])cc([N+](=O)[O-])c1OC(=O)OC(C)C` (configuration not stated), for which the concentration at half-maximal activity (AC50) was 33.2 µM (active).

As to `c1ccc2cc(Nc3ccc(Nc4ccc5ccccc5c4)cc3)ccc2c1`, the result was inactive.

Turning to `CC(C)(C)CC(C)(C)c1ccc(OCCOCC[N+](C)(C)Cc2ccccc2)cc1`, the AC50 is 8.17 µM (active).

Turning to `CC(C)(N=C=O)c1cccc(C(C)(C)N=C=O)c1`, the result was inactive.

For `C1=CC2C3C=CC(C3)C2C1` (configuration not stated), the outcome was inactive.

In the case of `CC1(C)CCC[C@]2(C)[C@H]3CCO[C@]3(C)CC[C@@H]12`, the AC50 was 34.9 µM (active) and the result was inactive.

As for `CS(=O)(=O)c1ccc(C2=C(c3ccccc3)C(=O)OC2)cc1`, the result was inactive.
